S1P4 antag = blocks the human S1P4 receptor; actives 0.26% (n = 220,000); inhibition, % at 4.98 µM; O95977; S1P4-expressing cells, antagonist mode, reporter read-out; in the data active = inhibition above about 29%;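 note: 0% = wells stimulated with agonist and 100% = vehicle wells without agonist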
Target sequence (O95977 whole entry, looked up): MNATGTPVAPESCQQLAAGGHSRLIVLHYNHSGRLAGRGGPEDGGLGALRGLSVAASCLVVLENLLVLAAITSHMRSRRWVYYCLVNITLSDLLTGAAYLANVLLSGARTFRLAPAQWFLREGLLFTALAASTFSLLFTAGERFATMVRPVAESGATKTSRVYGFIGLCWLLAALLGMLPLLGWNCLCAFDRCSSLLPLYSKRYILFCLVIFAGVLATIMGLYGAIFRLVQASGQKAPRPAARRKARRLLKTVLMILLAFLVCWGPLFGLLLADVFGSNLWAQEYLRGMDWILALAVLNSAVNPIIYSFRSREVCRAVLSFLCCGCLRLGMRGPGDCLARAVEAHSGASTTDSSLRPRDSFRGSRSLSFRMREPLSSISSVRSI
Cl transport mod = KCC2 (human) Cl- transport modulation; Q9H2X9; KCC2 cells, thallium flux FluoZin-2 fluorescence; B-score of Tl+ flux slope (higher = more flux/activation; lower = inhibition) at 10 µM; actives 2.2% (n = 190,000); AID 1456;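 active = thallium flux slope and its plate-corrected score both differing from the plate sample mean at a set confidence after two filtering rounds, in either direction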;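 note: slope of fluorescence scaled to starting intensity during 10 to 20 s after thallium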
ROMK primary = human ROMK K+ channel modulation, primary screen. P48048. Tet-inducible ROMK, thallium flux fluorescence; actives lie on both sides. B-score at 10 µM. actives 2% (n = 130,000). AID 1918;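 active = signal ratio slope over the read window, or its plate-corrected B-score, at least 3 SD from the plate mean, either direction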;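 note: B-score of the F/F0 ratio slope over 7 to 12 s after thallium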
RAM network inh = blocks the yeast RAM network. S. cerevisiae dse1pr::URA3 reporter, 5-FOA growth OD615, 2 d; analog-sensitive cbk1-as2 kinase mutant strain. inhibition, % at 50 µM. actives 1.8% (n = 190,000). AID 868;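 active = inhibition above a set limit, 3 SD over mean compound inhibition, cut at about 8.4% in these data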;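 note: 0% = DMSO-only wells with no growth and 100% = 10 µM 1-NA-PP1 full growth; inhibition rescues growth on 5-FOA so higher OD means more RAM inhibition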
S1P4 ag = human S1P4 receptor agonism; S1P4-expressing cell line, agonist reporter assay; AID 1509; activation, % at 4.98 µM; actives 0.35% (n = 220,000); O95977; in the data active = activation above about 11%;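 note: 0% = DMSO vehicle and 100% = reference agonist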
S1P3 antag = antagonists of human S1P3 receptor; Q99500; CHO S1P3 NFAT-BLA reporter, FRET fluorescence, antagonist mode; inhibition, % at 4.98 µM; actives 0.27% (n = 170,000);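 active = inhibition above the plate cutoff, the mean inhibition of test wells on that plate plus 3 SD, cut at about 28% in these data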;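 note: cells challenged with S1P at its EC80 of 0.8 µM; blue over green emission ratio from cleaved BLA substrate after 4 h stimulation; 0% = S1P-stimulated wells and 100% = unstimulated DMSO-only wells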
KCC2 secondary = KCC2 (human) modulation, secondary assay. HEK293-KCC2, thallium flux, FluoZin2 fluorescence; stronger effect = higher value. actives 15% (n = 3,700). normalised thallium flux (F/F0 slope) at 10 µM. shares compounds with Cl transport mod;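 active = thallium flux slope above the same plate's solvent-only control mean plus 3 SD; inconclusive = the two replicate wells disagree; inactive = no significant difference from solvent-only control wells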
KCC2 bumet counter = thallium flux persisting under bumetanide in KCC2 cells, counter-screen secondary assay | shares compounds with Cl transport mod | HEK293-KCC2 + bumetanide/ouabain, thallium flux FluoZin2; stronger effect = higher value | normalized thallium flux at 10 µM | actives 49% (n = 3,700) | AID 1714;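 active = thallium entry rate above the same plate's blocked-transporter control wells by more than 3 SD; inconclusive = the two repeat wells disagree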;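 note: raw slope of fluorescence over initial fluorescence between 10 and 20 s after thallium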
KCC2 sec2 = confirmation of human KCC2 transport modulators | normalized thallium flux at 10 µM | shares compounds with Cl transport mod | HEK293-KCC2, thallium flux FluoZin2 fluorescence; actives lie on both sides; F/F0 rise rate, 10–20 s post-thallium | AID 1715 | actives 23% (n = 3,700);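 active = thallium flux slope more than 3 SD above or below the plate's solvent-only control mean, mostly below; inconclusive = the two repeat wells disagreed; inactive = no significant shift from solvent-only controls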;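 note: raw slope with 0.1% DMSO as baseline and bumetanide as block control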
HEK counter1 = parental HEK flux effect, counter-screen; shares compounds with Cl transport mod; HEK293 parental cells, thallium flux FluoZin2, ouabain; baseline-ratio fluorescence slope, 10–20 s after thallium; thallium flux rate (normalised fluorescence) at 10 µM; actives 46% (n = 3,700); AID 1716;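 active = thallium flux rate significantly above the same plate's solvent-only control wells, beyond their mean plus 3 SD; inconclusive = the two replicate wells gave conflicting results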
KCC2 retest ouab = KCC2 (human) modulation, ouabain retest; shares compounds with Cl transport mod; HEK293-KCC2, thallium flux FluoZin2 fluorescence; bidirectional: low = inhibitor, high = activator; raw Tl+ flux slope (below DMSO = inhibition, above = activation) at 10 µM; actives 48% (n = 3,700);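 active = thallium flux slope beyond 3 SD from same-plate DMSO control mean in most replicates, usually higher, sometimes lower; inconclusive = repeat tests gave conflicting results; inactive = no significant difference from controls in most replicates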;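 note: slope of initial-normalized fluorescence between seconds 10 and 20 after thallium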
HEK293 Tl flux2 = acts in parental HEK cells, second KCC2 counter-screen; HEK293 parental, thallium flux FluoZin-2 fluorescence slope; actives 33% (n = 3,700); thallium flux slope at 10 µM; shares compounds with Cl transport mod;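 active = thallium flux slope above the same plate's solvent-control mean plus 3 SD in both duplicate wells; inconclusive = duplicate wells that disagreed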;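 note: run without ouabain in cells lacking the KCC2 cotransporter; slope of fluorescence scaled to its starting value between 10 and 20 s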
Starred values were filed as active, the others as inactive; ? = inconclusive; . = no result given. Compounds with a hit are over-represented: about 5.1% of the library has one in this group of screens.

SMILES	S1P4 antag	Cl transport mod	ROMK primary	RAM network inh	S1P4 ag	S1P3 antag	KCC2 secondary	KCC2 bumet counter	KCC2 sec2	HEK counter1	KCC2 retest ouab	HEK293 Tl flux2
CCN=c1scc(-c2ccc(F)cc2)n1/N=C/c1ccccn1	-2	-5.7*	0.46	-1	0	2	0.0052	0.0044	0.023*	?	0.014*	0.011
CC(CCc1ccccc1)NC(=O)/C=C/c1ccc(Cl)cc1 (stereo unspecified)	2	-8.1*	0.73	5	0	11	0.0073	0.0056	0.027	0.0065	0.018	0.0093
Cc1ccc(CSCCNC(=O)c2ccc(NS(C)(=O)=O)cc2)cc1	-7	-0.075	0.093	-1	0	-9	.	.	.	.	.	.
OC(COC(c1ccccc1)c1ccccc1)CN1CCOCC1 (stereo unspecified)	7	0.29	-0.39	0	2	6	.	.	.	.	.	.
COc1ccc(S(=O)(=O)Nc2cccc(NC(C)=O)c2)cc1	-17	.	0.0058	0	2	-8	.	.	.	.	.	.
O=S(=O)(Nc1ccc(Cl)cc1)c1ccc(N2CCOCC2)c(NC(=S)NC2CC2)c1	9	-0.37	0.77	5	-1	-10	.	.	.	.	.	.
O=C(Oc1cccc(NC2=NS(=O)(=O)c3ccccc32)c1)c1cccnc1	-3	.	.	2	0	-5	.	.	.	.	.	.
C=CCn1c(SCC#N)nc2c(c1=O)C(C)(C)Cc1ccccc1-2	4	-0.13	-2.1	4	-1	.	0.0061	0.005	0.031	?	0.018	0.009
Cc1ccc(Nc2nc3ccccc3c(=O)s2)cc1	15	14*	0.74	3	-2	2	0.011*	0.031*	0.031	0.013*	0.034*	0.011*
O=C(Nc1nnc(SCc2ccc(F)cc2)s1)c1cccnc1Cl	-8	-2	1.6	2	-1	-4	.	.	.	.	.	.
O=C(NNC(=S)Nc1cccc(C(F)(F)F)c1)c1ccc(Cl)cc1Cl	-18	6.3*	.	2	1	4	0.006	0.027*	0.033	0.021*	?	0.022*
CC(C)/C=C1\CC/C(=C\c2cccnc2)C1=O	-2	-4.1*	-0.71	1	2	-7	0.009	0.0054	0.033	0.004	0.018	0.011
CCCc1cc(=O)n2[nH]c(C)c(-c3ccccc3)c2n1	-10	2.2	1	2	0	-43	.	.	.	.	.	.
Cc1[nH]n(-c2ccccc2)c(=O)c1C(=O)c1ccccc1	10	4.4*	2.1	.	0	-10	0.0056	0.0085*	0.034	0.012*	0.022	0.014*
Cc1ccc(C(=O)NNC(=O)CCC(=O)Nc2cccc(Cl)c2C)cc1	-15	-1	.	5	2	4	.	.	.	.	.	.
S=C(N/N=C/c1ccccc1Cl)Nc1cccc(Cl)c1Cl	2	7*	0.59	.	1	-8	0.007	0.045*	0.047*	0.031*	0.048*	0.026*
Cc1cc(C)cc(NC(=O)COc2ccc(C(=S)N3CCOCC3)cc2)c1	-2	0.37	0.11	2	0	2	.	.	.	.	.	.
